Records with an inconclusive call do not appear. Activity calls are given as the source filed them. Unless noted, calls come from the whole dose curve.
Tests used:
[1] = qHTS for Inhibitors of the Functional Ribonucleoprotein Complex (vRNP) of Lassa (LASV) Arenavirus: LASV Primary Screen - GLuc reporter signal (AID 1347082; calls by dose curve; tested in HEK293 reporter line; note: nearly all actives have a fitted effect of over 60% in size); conditions: LASV minigenome vRNP, Gaussia luciferase reporter; series mostly up to 57.5 µM
[2] = qHTS for Inhibitors of the Functional Ribonucleoprotein Complex (vRNP) of Lassa (LASV) Arenavirus: Viability assay - alamar blue signal for LASV Primary Screen (AID 1347083; calls by dose curve; tested in HEK293 reporter line; note: nearly all actives have a fitted effect of over 80% in size); conditions: cell viability, alamar blue fluorescence (LASV minigenome counter-screen); series mostly up to 57.5 µM
[3] = qHTS for Inhibitors of the Functional Ribonucleoprotein Complex (vRNP) of Lymphocytic Choriomeningitis Arenaviruses (LCMV): Viability assay - alamar blue signal for LCMV Primary Screen (AID 1347085; calls by dose curve; tested in HEK293 reporter line; note: nearly all actives have a fitted effect of over 80% in size); conditions: alamar blue viability counter-screen, LCMV vRNP screen cells; series mostly up to 57.5 µM
[4] = target: Nucleoprotein (Lymphocytic choriomeningitis virus (strain Armstrong)) (UniProt P09992); assay: qHTS for Inhibitors of the Functional Ribonucleoprotein Complex (vRNP) of Lymphocytic Choriomeningitis Arenaviruses (LCMV): LCMV Primary Screen - GLuc reporter signal (AID 1347086); conditions: LCMV minigenome vRNP cell assay, Gaussia luciferase reporter; series mostly up to 57.5 µM; note: nearly all actives have a fitted effect of over 70% in size
Sequence of Nucleoprotein (Lymphocytic choriomeningitis virus (strain Armstrong)) (P09992 whole entry, looked up): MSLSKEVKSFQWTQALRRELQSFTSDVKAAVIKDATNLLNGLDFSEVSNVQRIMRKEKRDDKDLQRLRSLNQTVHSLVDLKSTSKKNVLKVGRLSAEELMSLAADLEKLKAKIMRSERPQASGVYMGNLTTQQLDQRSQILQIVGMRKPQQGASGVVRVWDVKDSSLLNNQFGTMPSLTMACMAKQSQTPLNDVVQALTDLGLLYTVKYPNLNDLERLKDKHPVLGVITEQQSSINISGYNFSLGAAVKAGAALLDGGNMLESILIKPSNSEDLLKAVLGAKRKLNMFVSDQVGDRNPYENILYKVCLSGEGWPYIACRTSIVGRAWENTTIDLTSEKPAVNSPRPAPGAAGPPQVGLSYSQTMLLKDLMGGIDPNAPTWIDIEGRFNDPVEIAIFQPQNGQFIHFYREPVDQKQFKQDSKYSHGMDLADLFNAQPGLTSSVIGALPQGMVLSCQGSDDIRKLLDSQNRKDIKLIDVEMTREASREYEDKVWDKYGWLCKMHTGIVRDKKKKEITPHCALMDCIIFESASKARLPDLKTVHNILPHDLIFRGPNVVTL
% is set by controls: 0 for no effect and ±100 for the full control effect.

CCCc1cc(C(N)=S)ccn1
inactive: Potency [1] | Potency [2] | Potency [3] | Potency [4]

CC[C@H](NC(C)C)[C@H](O)c1ccc(O)c2[nH]c(=O)ccc12
inactive: Potency [1] | Potency [2] | Potency [3] | Potency [4]

CCOc1ccc(C(=O)OCCN(CC)CC)cc1
inactive: Potency [1] | Potency [2] | Potency [3] | Potency [4]

NC(=O)NNc1ccccc1
inactive: Potency [1] | Potency [2] | Potency [3] | Potency [4]

c1ccc(OCc2ccc(CCCN3CCOCC3)cc2)cc1
inactive: Potency [1] | Potency [2] | Potency [3] | Potency [4]

CN(C)C/C=C(/c1ccc(Br)cc1)c1cccnc1
inactive: Potency [1] | Potency [2] | Potency [3] | Potency [4]

Cc1cc(CC(=O)O)n(C)c1C(=O)c1ccc(Cl)cc1
inactive: Potency [1] | Potency [2] | Potency [3] | Potency [4]

O=C(O)CCC(=O)Nc1ccc(S(=O)(=O)Nc2nccs2)cc1
inactive: Potency [1] | Potency [2] | Potency [3] | Potency [4]

CC1=C(C(=O)O)N2C(=O)[C@@H](NC(=O)[C@H](N)C3=CCC=CC3)[C@H]2SC1
inactive: Potency [1] | Potency [2] | Potency [3] | Potency [4]

O=C(O)CP(=O)(O)O
inactive: Potency [1] | Potency [2] | Potency [3] | Potency [4]

CCCCCCCCCCCCCCNCCO
inactive: Potency [1] | Potency [2] | Potency [3] | Potency [4]

O=C(CCNNC(=O)c1ccncc1)NCc1ccccc1
inactive: Potency [1] | Potency [2] | Potency [3] | Potency [4]

CC(C)Cn1cnc2c1c(=O)n(C)c(=O)n2C
inactive: Potency [1] | Potency [2] | Potency [3] | Potency [4]

CN(C)CCOc1ccccc1Cc1ccccc1
inactive: Potency [1] | Potency [2] | Potency [3] | Potency [4]

CC(=O)N[C@H]1[C@H]([C@H](O)[C@H](O)CO)OC(C(=O)O)=C[C@@H]1N=C(N)N
inactive: Potency [1] | Potency [2] | Potency [3] | Potency [4]

OCc1ccccc1O
inactive: Potency [1] | Potency [2] | Potency [3] | Potency [4]

CN(C(=O)CCCOc1ccc2[nH]c(=O)ccc2c1)C1CCCCC1
inactive: Potency [1] | Potency [2] | Potency [3] | Potency [4]

CCCCCCCCCCCCCCC[C@H](O)[C@@H](N)CO
inactive: Potency [1] | Potency [2] | Potency [3] | Potency [4]

Oc1cc(O)c2c(c1)O[C@H](c1ccc(O)c(O)c1)[C@H](O)C2
inactive: Potency [1] | Potency [2] | Potency [3] | Potency [4]

CN1CCCN=C1/C=C/c1cccs1
inactive: Potency [1] | Potency [2] | Potency [3] | Potency [4]

Cc1cccc(OCC(O)CNC(C)(C)C)c1C (stereo not given)
inactive: Potency [1] | Potency [2] | Potency [3] | Potency [4]

CN1[C@@H]2CC[C@H]1CC(OC(=O)c1c[nH]c3ccccc13)C2 (stereo not given in full)
inactive: Potency [1] | Potency [2] | Potency [3] | Potency [4]

N[C@H](C(=O)O)c1ccc(O)cc1
inactive: Potency [1] | Potency [2] | Potency [3] | Potency [4]

c1ccc(C(O[C@H]2CCCN(CCc3ccc4c(c3)OCO4)C2)c2ccccc2)cc1
inactive: Potency [1] | Potency [2] | Potency [3] | Potency [4]

CCOCC(O)COc1ccc(NC(=O)CC[S+](C)C)cc1 (stereo not given)
inactive: Potency [1] | Potency [2] | Potency [3] | Potency [4]

CC(C)=CCC/C(C)=C/CC/C(C)=C/C(=O)OCC(=O)[C@@]1(O)CC[C@H]2[C@@H]3CCC4=CC(=O)C=C[C@]4(C)[C@H]3[C@@H](O)C[C@@]21C
inactive: Potency [1] | Potency [2] | Potency [3] | Potency [4]

O=C1O[C@H]([C@@H](O)CO)C(O)=C1O
inactive: Potency [1] | Potency [2] | Potency [3] | Potency [4]

O=C(O)Cn1c(C(=O)Nc2nc(-c3ccccc3Cl)cs2)cc2ccccc21
inactive: Potency [1] | Potency [2] | Potency [3] | Potency [4]

CCCCCCCCCCCCCCCCCCOCC(O)CO (stereo not given)
inactive: Potency [1] | Potency [2] | Potency [3] | Potency [4]

NC(=O)c1ncn([C@@H]2O[C@H](CO)[C@@H](O)[C@H]2O)c1N
inactive: Potency [1] | Potency [2] | Potency [3] | Potency [4]

CO[C@@H]1[C@@H](O[C@@H]2O[C@H](C)[C@@H](O[C@H]3C[C@@](C)(O)[C@@H](O)[C@H](C)O3)[C@H](N(C)C)[C@H]2O)[C@@H](CC=O)C[C@@H](C)[C@@H](O[C@@H]2CC[C@H](N(C)C)[C@@H](C)O2)/C=C/C=C/C[C@@H](C)OC(=O)C[C@H]1OC(C)=O
inactive: Potency [1] | Potency [2] | Potency [3] | Potency [4]

CC(=O)Oc1ccc2c(c1)CC[C@@H]1[C@@H]2CC[C@]2(C)[C@@H](O)CC[C@@H]12
inactive: Potency [1] | Potency [2] | Potency [3] | Potency [4]

C/C=C/c1ccc(OC)cc1
inactive: Potency [1] | Potency [2] | Potency [3] | Potency [4]

CCCCOc1cc(C(=O)OCCN(CC)CC)ccc1N
inactive: Potency [1] | Potency [2] | Potency [3] | Potency [4]

CN1CCC(OC(c2ccccc2)c2ccccc2)CC1
inactive: Potency [1] | Potency [2] | Potency [3] | Potency [4]

CC(C)[C@@H]1CC[C@@H](C)CC1=O
inactive: Potency [1] | Potency [2] | Potency [3] | Potency [4]

OC[C@H]1O[C@@H](OCCc2ccc(O)cc2)[C@H](O)[C@@H](O)[C@H]1O
inactive: Potency [1] | Potency [2] | Potency [3] | Potency [4]

CCc1cccc2c(CCO)c[nH]c12
inactive: Potency [1] | Potency [2] | Potency [3] | Potency [4]

O=C(CCCN1CCN(c2ccccn2)CC1)c1ccc(F)cc1
inactive: Potency [1] | Potency [2] | Potency [3] | Potency [4]

O=C(c1ccc(F)cc1)C1CCN(CCn2c(=S)[nH]c3ccccc3c2=O)CC1
inactive: Potency [1] | Potency [2] | Potency [3] | Potency [4]

CC1=C(CC(=O)O)c2cc(F)ccc2/C1=C\c1ccc(S(C)(=O)=O)cc1
inactive: Potency [1] | Potency [2] | Potency [3] | Potency [4]

CCn1ccnc1CC1COc2ccccc2O1 (stereo not given)
inactive: Potency [1] | Potency [2] | Potency [3] | Potency [4]

CC(C)c1cc2c(cc1S(=O)(=O)O)[C@@]1(C)CCC[C@@](C)(C(=O)O)[C@@H]1CC2
inactive: Potency [1] | Potency [2] | Potency [3] | Potency [4]

CC(C)(C)c1ccc(C(=O)CCCN2CCC(OC(c3ccccc3)c3ccccc3)CC2)cc1
inactive: Potency [1] | Potency [2] | Potency [3] | Potency [4]

CCCOc1ccc(C(=O)OCCN(CC)CC)cc1N
inactive: Potency [1] | Potency [2] | Potency [3] | Potency [4]

CCN[C@@H]1C[C@H](N)[C@@H](OC2OC(CN)=CCC2N)[C@H](O)[C@H]1O[C@H]1OC[C@](C)(O)[C@H](NC)[C@H]1O (stereo not given in full)
inactive: activity change, negative = inhibition [1] -2.08% [at 0.757 µM] | activity change, negative = reduced viability [2] -5.5% [at 0.757 µM] | activity change, negative = lower viability [3] 0.253% [at 0.757 µM] | activity change, negative = inhibition [4] 10% [at 0.757 µM]

C(=C\c1ccccc1)/CN1CCN(C(c2ccccc2)c2ccccc2)CC1
inactive: Potency [1] | Potency [2] | Potency [3] | Potency [4]

NC(=O)CCCCC1CCSS1 (stereo not given)
inactive: Potency [1] | Potency [2] | Potency [3] | Potency [4]

O=c1[nH]c(=O)c2ccccc2o1
inactive: Potency [1] | Potency [2] | Potency [3] | Potency [4]

CN(C)CCC(c1ccccc1)c1ccccn1 (stereo not given)
inactive: Potency [1] | Potency [2] | Potency [3] | Potency [4]

CC(C)(Cc1c[nH]c2ccccc12)NCC(O)COc1ccccc1C#N (stereo not given)
inactive: Potency [1] | Potency [2] | Potency [3] | Potency [4]

COc1cc(C(=S)N2CCOCC2)ccc1O
inactive: Potency [1] | Potency [2] | Potency [3] | Potency [4]

CC(O)Cn1cnc2c1c(=O)n(C)c(=O)n2C (stereo not given)
inactive: Potency [1] | Potency [2] | Potency [3] | Potency [4]

O=C(O)CCC(=O)OC[C@@H](NC(=O)C(Cl)Cl)[C@H](O)c1ccc([N+](=O)[O-])cc1
inactive: Potency [1] | Potency [2] | Potency [3] | Potency [4]

COc1cccc(N(C)C(=S)Oc2ccc3c(c2)CCCC3)n1
inactive: Potency [1] | Potency [2] | Potency [3] | Potency [4]

CN1CCC(N(Cc2cccs2)c2ccccc2)CC1
inactive: Potency [1] | Potency [2] | Potency [3] | Potency [4]

Cc1ccc(=O)n(-c2ccccc2)c1
inactive: Potency [1] | Potency [2] | Potency [3] | Potency [4]

C[C@H](N)C(=O)N[C@@H](C)C(=O)NC1[C@H]2CN(c3nc4c(cc3F)c(=O)c(C(=O)O)cn4-c3ccc(F)cc3F)C[C@@H]12 (stereo not given in full)
inactive: Potency [1] | Potency [2] | Potency [3] | Potency [4]

CC(=O)O[C@H]1C[C@@H]2CC[C@@H]3[C@H](CC[C@@]4(C)[C@H]3C[C@H]([N+]3(C)CCCCC3)[C@@H]4OC(C)=O)[C@@]2(C)C[C@@H]1N1CCCCC1
inactive: Potency [1] | Potency [2] | Potency [3] | Potency [4]

O=C1OC(c2ccc(O)cc2)(c2ccc(O)cc2)c2ccccc21
inactive: Potency [1] | Potency [2] | Potency [3] | Potency [4]

CC(C)C[C@@H]1[C@H](c2ccccc2)OC(=O)N1CCCN1CCCCCC1
inactive: Potency [1] | Potency [2] | Potency [3] | Potency [4]

CC(=O)Nc1ccc(S(=O)(=O)Nc2ccc([N+](=O)[O-])cc2)cc1
inactive: Potency [1] | Potency [2] | Potency [3] | Potency [4]

C[C@@H]1C[C@H]2[C@@H]3CCC4=CC(=O)C=C[C@]4(C)[C@@]3(F)[C@@H](O)C[C@]2(C)[C@H]1C(=O)CO
inactive: Potency [1] | Potency [2] | Potency [3] | Potency [4]

CN(C)C(=O)Oc1cccc([N+](C)(C)C)c1
inactive: Potency [1] | Potency [2] | Potency [3] | Potency [4]

Source: PubChem BioAssay (NCATS)
